Shown is part of a subset that was picked to be rich in hits.
Dicer inh: inhibitors of Dicer pre-microRNA processing, primary screen, biochemical, cat-ELCCA, chemiluminescence; z-score at 25 µM; cat-ELCCA pre-miR-21 Dicer processing; active compounds read high; 6% of 47,000 active; AID 1347074, 2019; in the data active = z-score above about 3, passing the limit was not always enough;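 note: plate controls were vehicle for no effect and no enzyme for full effect; higher signal means more uncleaved substrate so more Dicer inhibition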
The depositor's hits bear a star.

SMILES	Dicer inh
COc1ccc(O)c(C2=NN3C(C2)c2ccccc2OC3c2ccc(F)cc2)c1 (configuration not stated)	2.44
CCOC(=O)Cn1c(=O)n(CC(=O)OCC)c2ccccc21	-1.06
O=C1c2cccc3c(Sc4ccccc4)ccc(c23)C(=O)N1Cc1ccccc1	5.23*
CSc1ccc(C2Nc3ccccc3-c3cc(C)nn32)cc1 (configuration not stated)	4.75*
CCOC(=O)c1c(NS(=O)(=O)c2ccc(OC)c(OC)c2)sc2c1CCC2	-1.27
CCOC(=O)CNC(=O)c1cccc(Cl)c1	-0.89
Cc1cc(=O)n2ncnc2n1CC(=O)N/N=C/c1ccc([N+](=O)[O-])cc1	0.64
O=C1Nc2ccc(S(=O)(=O)NCCO)c3cccc1c23	0.31
COC(=O)c1ccc(C2Nc3c(C)cc(C)cc3-c3cc(C)nn32)cc1 (configuration not stated)	-0.34
N/C(=N\NC(=O)Nc1ccc(Cl)cc1)c1ccccn1	6.58
Cc1cccc2nc(CSc3nncn3-c3ccccc3)cn12	-0.94
COC(=O)CCc1nc2ccccc2nc1OC	3.49*
c1ccc(-c2nnc3sc(-c4cccs4)nn23)cc1	-0.93
CCCSc1nnc2c3ccccc3n(CC)c2n1	1.1
Cc1cc(C)n2ncc(C(=O)Nc3ccc(F)cc3F)c2n1	-0.92
O=[N+]([O-])c1cc(CO)ccc1N1CCOCC1	0.84
Cc1cc(N/C=C(\C#N)C(=O)c2cc(C)oc2C(F)(F)F)no1	-0.22
CCCCC(NC1CCS(=O)(=O)C1)C(=O)O (configuration not stated)	0.81
CCC(=O)Oc1cc2c(C(=O)OC(C)C)c(C)oc2cc1Br	-2.55
COc1cc2nc(NC(=O)c3ccc(C(C)(C)C)cc3)sc(=O)c2cc1OC	-1.17
CCn1c(SCC(=O)c2c(C)[nH]c3ccccc23)nnc1-c1ccco1	2.6
O=C(CSc1nc2sc3c(c2c(=O)[nH]1)CCCC3)N1CCCCC1	-0.27
O=C1CCCc2nc(N3CCN(c4ccc(F)cc4)CC3)ncc21	-1.17
O=C(NNC(=S)NCCc1ccccc1)c1ccncc1	-0.08
O=c1[nH]nc(-c2ccccc2)c2ccccc12	-0.94
SMILES	Dicer inh
CC(C)S(=O)(=O)C/C(N)=N/OCc1ccc(Cl)cc1	-0.68
COc1ccccc1Nc1nc(N)nc(CN2CCCCC2)n1	5.28*
Cc1cc2n(n1)C(c1ccccc1Cl)Nc1c(C)cccc1-2 (configuration not stated)	5.93*
COC(=O)c1c(C)nc2n(CCN3CCCCC3)c3ccccc3n12	1.07
Clc1ccc(-c2cnc(SCc3c(Cl)cccc3Cl)o2)cc1	1.03
CC(C)(C)NC(=O)NNc1nc2ccc(Cl)cc2s1	3.71*
CC(=O)Oc1ccc(OC(C)=O)c2c1[C@@H]1C=C[C@H]2CC1	0.7
O=C(O)CSc1nnc2c3ccccc3n(Cc3ccccc3)c2n1	1.22
COc1ccccc1NC(=S)N/N=C/c1ccco1	1.44
COc1nc(C)nc(NC(=O)Nc2sc(=S)n(C)c2C)n1	-0.05
CSc1ccccc1Cn1c(=O)cc(N)n(-c2ccccc2C)c1=O	7.89
Cc1cc(C)n(C2=NCCN2)n1	0.19
O=C1COc2ccc(C3=Nc4ccccc4SC(c4ccccc4)C3)cc2N1 (configuration not stated)	-3.69
CCO/C=N\C1=C(C#N)C(c2ccc(OC)cc2)c2ccc3ccccc3c2O1 (configuration not stated)	0.62
Cc1onc(-c2c(Cl)cccc2Cl)c1NC(=O)NN(C)C(=S)SCc1c(F)cccc1Cl	0.26
O=C(NCc1cccs1)Nc1cc2ccccc2s1	-1.26
CCOc1ccc(Cl)cc1CNCCSc1nnnn1C	-0.26
O=C(CSc1nc2ccccc2nc1N1CCCCC1)N1CCN(c2ccccc2)CC1	4.92*
Fc1ccc(C2=NN=C(c3ccc(F)cc3)CC(c3ccccc3)=C2)cc1	-1.86
CN(C)/C=N/C(=S)NC1CC2C=CC1C2 (configuration not stated)	0.98
Cc1ccc(-c2csc3ncn4nnnc4c23)cc1	-1.64
CSc1nnc2c(n1)OC(c1ccccc1OCC(=O)O)Nc1ccccc1-2 (configuration not stated)	4.48*
COC(=O)c1ccc(S(=O)(=O)NNC(=O)c2ccc(Cl)cc2)n1C	0.81
CCOC(=O)C1=C(C)Nc2nnnn2C1c1cc(OC)ccc1OC (configuration not stated)	1.64
COC(=O)c1ccc(C2c3c(oc4ccccc4c3=O)C(=O)N2c2ccccn2)cc1 (configuration not stated)	1.59
SMILES	Dicer inh
Cc1nn2c3ccccc3n(CCN3CCCCC3)c2nc1=O	3.15*
Cc1ccc2nc(-c3cc4ccccc4o3)oc(=O)c2c1	-0.92
Cc1cc(C)c2oc(-c3ccc(C)c(N)c3)nc2c1	3.19*
CNC(=S)N/N=C(/N)c1ccccn1	4.35*
CCCn1c(NCc2cc(Cl)ccc2O)nc2ccccc21	1.67
CCCC12CN3CC(CCC)(CN(C1)C3c1ccc(OC)c(OC)c1)C2=O (configuration not stated)	22.8
Clc1ccc(OCc2nc3c4c5c(sc4ncn3n2)CCCC5)cc1	1.23
Cc1ccc(S(=O)(=O)Nc2cc(-c3ccc(C(C)(C)C)cc3)[nH]n2)cc1	-7.22
CC(C)(C)c1ccc(N2C(=O)CC(c3ccccc3)C2=O)cc1 (configuration not stated)	5.32*
CC(=O)NS(=O)(=O)c1ccc(N=Cc2ccco2)cc1	-0.22
Cc1cc(N)n2ncc(-c3ccccc3)c2n1	0.44

From PubChem
